p53 reactivation: qHTS assay for re-activators of p53 using a Luc reporter; H1299 p53-A138V BP100-luciferase reporter, luminescence, 24 h; Potency, µM (top dose mostly 92.2 µM), inactives show top-dose activity change, positive = activation, actives largely listed as activators; 320,000 tested, 0.063% active; further: potency means the concentration at half of the fitted maximal effect; % of control where 0% means no effect; nearly all actives have a fitted effect of over 45% in size
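p53-null H1299 cells stably carrying temperature-sensitive p53-A138V and a BP100-luciferase reporter were pinned with compounds (4-point, 1:5 series) and held 24 hrs at 37 deg C. Luminescence was read 10 min after detection reagent.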
MmCpn inh: Inhibitors of TCP-1 ring complex (TRiC) of Methanococcus maripaludis (MmCpn): qHTS. Chaperonin Mm-Cpn (Methanococcus maripaludis). purified Mm-Cpn ATPase, ADP Transcreener TR-FRET. Potency, µM (top dose mostly 76.9 µM), inactives show top-dose activity, negative = inhibition, most hits filed as inhibitors. 330,000 tested, 0.031% active. AID 504842, 2011; further: potency means the concentration at half of the fitted maximal effect; on the % scale 0 is the no-effect control and ±100 the full control effect; nearly all actives have a fitted effect of over 80% in size
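Measured: ADP formation by purified Mm-CPN. Conditions: 25 nM protein, 10 uM ATP, Tris pH 7.4 with Mg2+, K+ and DTT, 37°C for 30 min. Detection: Transcreener HTRF after 30 min at room temperature.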
PINK1 modulator: A Quantitative High throughput Screen to Identify Chemical Modulators of PINK1 Expression | PINK1 immunofluorescence, high-content cytometry, 24 h | Potency, µM (highest dose often 76.6 µM), for inactives: top-dose activation (PINK1 increase), most hits filed as activators | 410,000 tested, 0.2% active | AID 624263, 2012; active means well fitted activation curve with a large enough effect; inconclusive means small, poorly fitted or top-dose-only effect; cell line not stated here; further: potency means the concentration at half of the fitted maximal effect; % of control where 0% means no effect; nearly all actives have a fitted effect of over 65% in size
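Decision-based qHTS: stable cells, 24 h exposure to five compound concentrations, CCCP as control. Fixed cells stained for PINK1 plus nuclear, mitochondrial and cell markers, cytometer read.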
12-LOX inh: Primary qHTS assay for inhibitors of human arachidonate 12S-lipoxygenase (ALOX12): Round 2; 580,000 tested, 1.1% active; Potency, µM (highest dose often 108 µM), for the others: at the highest dose activity change, negative = inhibition, actives largely listed as inhibitors; Polyunsaturated fatty acid lipoxygenase ALOX12 (Homo sapiens), P18054; purified 12hLO, xylenol orange hydroperoxide absorbance; further: potency means the concentration at half of the fitted maximal effect; on the % scale 0 is the no-effect control and ±100 the full control effect
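Purified human 12hLO at 150 nM in 25 mM Hepes, 0.01% Triton X-100, pH 7.0, preincubated 15 min at room temperature with compound. Reaction started with 40 uM arachidonic acid, 30 min at room temperature. Hydroperoxide measured by Fe-xylenol orange, 573/405 nm absorbance ratio.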
CCT modulator: High-Throughput Screening for Modulators of Cytosolic Chaperonin Activity; activity change, % (concentration not given with the values), hits read low; 360,000 tested, 0.3% active; purified chaperonin ATPase assay, HTRF ADP detection, 30 min; in the data active means activity change below about -30%; further: on the % scale 0 is the no-effect control and ±100 the full control effect
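We incubate TRiC, 40 or 20 nM final, with library compounds at 76 uM and 10 uM ATP for 30 min at 37 °C. ADP formed is detected with Transcreener HTRF reagents after 30 min at room temperature.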
ASM inhibitor: Inhibitors of Secretory Acid Sphingomyelinase (S-ASM): qHTS | Sphingomyelin phosphodiesterase (Homo sapiens), P17405 | placental ASM, HMU-PC fluorogenic substrate, 60 min | Potency, µM (series often up to 57.5 µM), for the others: at the highest dose activity change, negative = inhibition, usual class: inhibitors | 340,000 tested, 0.006% active | AID 504937, 2011; further: potency means the concentration at half of the fitted maximal effect
Target sequence (P17405 47-631 limits assumed): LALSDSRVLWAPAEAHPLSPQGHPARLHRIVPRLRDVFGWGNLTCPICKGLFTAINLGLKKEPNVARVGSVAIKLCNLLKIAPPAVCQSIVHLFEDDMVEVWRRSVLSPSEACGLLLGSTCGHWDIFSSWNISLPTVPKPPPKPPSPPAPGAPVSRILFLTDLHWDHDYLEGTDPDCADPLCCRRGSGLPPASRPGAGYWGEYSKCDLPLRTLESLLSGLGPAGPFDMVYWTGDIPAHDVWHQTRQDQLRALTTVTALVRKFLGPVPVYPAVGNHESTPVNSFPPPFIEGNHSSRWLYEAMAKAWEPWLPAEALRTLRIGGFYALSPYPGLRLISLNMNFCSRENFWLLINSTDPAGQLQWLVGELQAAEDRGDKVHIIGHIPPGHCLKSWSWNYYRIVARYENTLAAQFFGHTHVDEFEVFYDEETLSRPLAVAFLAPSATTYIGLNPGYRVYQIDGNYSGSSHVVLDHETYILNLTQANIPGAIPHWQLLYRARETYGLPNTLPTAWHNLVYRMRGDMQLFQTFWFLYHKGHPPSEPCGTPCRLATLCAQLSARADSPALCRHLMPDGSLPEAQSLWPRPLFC
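Human placenta-derived ASM preincubated with compound 10 min at room temperature, then reacted with 9 uM (final) fluorogenic HMU-PC substrate for 60 min at 37 C. Stop solution raises pH to 10; fluorescence read at Ex 386/Em 447 nm.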
* marks the source's active call; other numbers are inactive results; ? = inconclusive; . = not tested or not shown; ! = not confirmed by another sample; [ ] = dose if it differs, or a comment. This is a sample that favours compounds with a hit; in the whole collection about 1.4% have one here. Unless noted, the call rests on the fitted dose curve; in most records, active means well fitted curve in the direction sought with a large enough effect; inconclusive means small, poorly fitted or top-dose-only effect, or another doubt; inactive means no such curve, though single readings can be large; an effect the other way counts as inactive or inconclusive.

SMILES	p53 reactivation	MmCpn inh	PINK1 modulator	12-LOX inh	CCT modulator	ASM inhibitor
O=C1c2ccccc2C2=Nc3ccccc3SC(c3cccc(F)c3)C12 (configuration not stated)	-2.0%	0.0%	39.8µM*	-20.1%	-3.3	?
C/C(=N\NC(=S)NCCc1ccccc1)c1cccc(Br)c1	29.4%	-0.9%	3.7%	44.7µM*	-0.6	-9.0%
OC(C#CCCN1CCCCC1)(c1ccccc1)C1CCCCC1 (configuration not stated)	1.1%	1.0%	7.3%	162.4%	0.0	-4.0%
CCOC(=O)C1CCN(S(=O)(=O)c2ccc(OCC(=O)OC)cc2)CC1	3.5%	1.1%	.	-2.9%	5.0	-0.5%
COCCNc1ncccc1-c1cc(-c2ccccc2)nc2c(C)noc12	.	.	.	-2.6%[176 µM]	.	.
CCC(C)C(N)C1=NC(C(=O)N[C@@H](CC(C)C)C(=O)N[C@H](CCC(=O)[O-])C(=O)N[C@H](C(=O)N[C@H]2CCCCNC(=O)[C@H](CC(N)=O)NC(=O)[C@@H](CC(=O)[O-])NC(=O)[C@H](Cc3cnc[nH]3)NC(=O)[C@@H](Cc3ccccc3)NC(=O)[C@H]([C@@H](C)CC)NC(=O)[C@@H](CCCN)NC2=O)[C@@H](C)CC)CS1.[Zn+2] (some centres not stated)	.	.	0.4%	.	1.7	-16.8%
CCOc1ccc(/C=C/c2nc(C#N)c(NCCCn3ccnc3)o2)cc1	.	.	.	44.6%	.	.
COc1ccccc1-c1sc2ccccc2c1-c1ccc2c(c1)OCCO2	-0.8%	20µM*	4.7%	16.5%	-6.1	0.5%
Cc1cc(Br)ccc1NC(=S)Nc1cccc([N+](=O)[O-])c1	12.5%	0.9%	39.8µM*	?	-1.3	-3.9%
COc1ccc(-n2c(=S)[nH]c3ccccc32)cc1	-0.5%	-0.2%	-1.2%	28.2µM*	-1.6	-0.6%
CC(C)COc1ccc(S(=O)(=O)NNC(=O)c2cc3ccccc3o2)cc1	-4.6%	-0.6%	4.5%	22.4µM*	-4.5	-10.9%
CN1CCN(c2nc3c(c(=O)[nH]c(=O)n3C)n2Cc2ccc([N+](=O)[O-])cc2)CC1	.	1.1%	-0.1%	0.0%	-76.1*	0.6%
O=C1CCCC(O)=C1N=Nc1c(Cl)cc(Cl)cc1Cl	?	-3.2%	3.6%	-23.5%	-0.1	1.6%
COc1ccc(C2=Nc3ccccc3N(C(=O)c3ccc(C)cc3)C2C(=O)Nc2c(C)cccc2C)cc1 (configuration not stated)	.	.	.	0.794µM*	.	.
COc1ccc(NC(=S)NC(=O)Cc2ccccc2)cc1	.	0.3%	2.4%	82.3%	0.5	-7.2%
COc1ccccc1OCC#CCN1CCC(Cc2ccccc2)CC1	.	.	.	-55.3%	.	.
O=C(Nc1ccc(F)cc1)Nc1nnc(-c2ccncc2)s1	4.4%	1.4%	2.8%[38.3 µM]	11.8%	-8.7	5.2%
O=C(Cc1c(Cl)cccc1Cl)Oc1ccc(OCc2ccccc2)cc1	.	.	.	-39.3%	.	.
CCCOc1ccc(C(=O)NNC(=S)NC(=O)c2ccccc2)cc1	11.2%	-2.5%	5.1%	35.5µM*	0.5	-8.0%
Cc1ccc(NC(=O)c2ncoc2-c2cccc(C)c2)cc1	.	.	.	-20.9%	.	.
COc1cccc(CNC(=O)NNc2nc(C)cc(=O)[nH]2)c1	.	.	.	-1.7%	.	.
Cc1ccc(NC(=O)CCN2CCN(Cc3ccccc3)CC2)cc1Br	.	.	.	50.1µM*	.	.
COc1ccc(-n2nc3c(c2NC(=O)COc2ccccc2F)CS(=O)(=O)C3)cc1	4.3%	1.2%	-2.8%	?	-32.2*	-0.1%
CC(Sc1c(Cl)cccc1Cl)C(=O)c1ccc2c(c1)CCC2 (configuration not stated)	.	.	.	29.6%	.	.
O=C(Nc1ccccc1C(=O)NC(Cc1ccc(O)cc1)C(=O)O)c1ccccc1 (configuration not stated)	14.7%	0.1%	1.4%	-20.4%	-36.2*	5.3%
SMILES	p53 reactivation	MmCpn inh	PINK1 modulator	12-LOX inh	CCT modulator	ASM inhibitor
N#Cc1ccc(CN2CCC3(CC2)COc2ccccc2C(=O)N3)cc1	.	.	.	24.6%	.	.
Cc1cc(C(=O)OC(C(=O)Nc2cccc(C(F)(F)F)c2)c2ccccc2)c(C)o1 (configuration not stated)	?	2.1%	35.5µM*	-18.3%	-2.0	-6.7%
COc1ccccc1-c1cc(C(=O)O)c2ccc(C)c(C)c2n1	.	.	.	-22.3%	.	.
O=c1[nH]c(C2CCCN(Cc3cccc(Cl)c3)C2)nc2ccc(F)cc12 (configuration not stated)	.	.	.	-17.6%	.	.
S=c1[nH]nc(Nc2cccc(Cl)c2)s1	5.9%	0.3%	0.1%	?	-1.9	-2.5%
CCCCCNC(=O)CCc1c(C)nc2nc(N)nn2c1C	.	.	.	9.1%	.	.
CCCNC(=O)c1cc(-c2ccc(OC)cc2OC)nc2ccccc12	.	.	.	12.6µM*	.	.
COc1ccc(CNCc2cn(-c3cccc(F)c3)nc2-c2ccc(C)o2)cc1	6.5%	-1.2%	-0.4%	44.7µM*	0.5	3.0%
O=C(NNC(=S)NC(=O)c1cccc([N+](=O)[O-])c1)c1ccc(O)cc1	9.5%	-5.4%	2.7%	7.8%	-1.6	-3.9%
C/C(=N/NC(=S)Nc1cccc(C)c1)c1cccc([N+](=O)[O-])c1	-1.9%	0.0%	1.1%	39.8µM*	-1.2	-9.7%
Nc1cc(S(=O)(=O)Nc2ccccc2Cl)ccc1N1CCCCC1	19.3%	-7.6%	3.2%	28.2µM*	0.7	-11.0%
COc1ccc(NC(=O)Nc2sc(NS(=O)(=O)c3ccccc3)nc2C)cc1	-6.0%	-0.7%	-0.7%	22.4µM*	1.0	-2.3%
COc1ccc(C(=O)OCC(=O)Nc2ncc([N+](=O)[O-])s2)cc1OC	16.5%	-0.1%	0.5%	35.5µM*	-1.9	-1.5%
O=C(O)CN1C(=O)/C(=C\c2cccc(OCc3ccc(Cl)cc3Cl)c2)SC1=S	29.3%	2.0%	4.3%	25.1µM*	1.5	?
Cc1ccc(C)c(N=Cc2cc3c(cc2[N+](=O)[O-])OCO3)c1	2.7%	-2.8%	3.1%	?	1.4	-4.8%
Fc1ccccc1-c1ccc(/C=N/Nc2nc3ccccc3[nH]2)o1	35.5µM*	-3.7%	22.1%	-22.3%	-0.1	88.1%
Cc1ccc(NC(=O)Nc2nnc(-c3ccncc3)s2)cc1C	-2.3%	-11.8%	15.8µM*	-10.5%	-1.6	-0.1%
CCOc1ccc(N2CSC3=C(C#N)C(c4ccco4)CC(=O)N3C2)cc1 (configuration not stated)	2.6%	-4.4%	?	?	0.2	4.9%
Clc1cccc(N/N=C(\Cc2nc3ccccc3[nH]2)c2ccccc2)c1	?	0.6%	?	12.6µM*	-0.3	-7.2%
CCCOc1ccc(C(=O)NNC(=S)NC(C)=O)cc1	6.0%	0.4%	12.4%[38.3 µM]	-3.3%	-0.2	-1.1%
O=C(N/N=C/c1ccc(N2CCOCC2)s1)c1ccc(O)cc1	.	.	4.0%	?	2.1	.
